# How the values were obtained:
# Assay in all cases: DAPPL (digital affinity profiling via proximity ligation, sequencing); 10 mM Tris-HCl pH 7.5, 50 mM NaCl, 1 mM DTT, 4% glycerol, room temperature, 30 min; GST-TFs on glutathione beads, 16-mer random dsDNA library, 0.1% formaldehyde crosslink after washing; high values mean tight binding
# FLI1 = biological target: T1, FLI1 (Homo sapiens, UniProt Q01543 1-452); conditions: protein: recombinant; tags: N-terminal GST; dsDNA, one strand shown
# T1 sequence: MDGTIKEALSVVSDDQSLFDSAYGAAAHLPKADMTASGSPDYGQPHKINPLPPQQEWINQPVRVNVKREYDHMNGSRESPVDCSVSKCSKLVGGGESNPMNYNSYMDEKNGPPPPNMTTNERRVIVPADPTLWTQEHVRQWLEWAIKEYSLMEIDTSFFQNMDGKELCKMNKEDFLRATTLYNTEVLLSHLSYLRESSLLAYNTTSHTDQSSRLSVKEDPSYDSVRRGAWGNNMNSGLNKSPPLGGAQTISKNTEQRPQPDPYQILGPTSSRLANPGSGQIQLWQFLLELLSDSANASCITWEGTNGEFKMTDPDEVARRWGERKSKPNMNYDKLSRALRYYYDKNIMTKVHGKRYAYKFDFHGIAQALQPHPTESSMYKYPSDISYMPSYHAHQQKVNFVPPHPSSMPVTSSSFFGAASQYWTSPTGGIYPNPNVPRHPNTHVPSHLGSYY
# In short: (§1)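 Human transcription factors fused to GST were expressed in yeast, captured on glutathione beads, given DNA barcodes and pooled with a GST-only negative control. Pools were incubated with 200 nmole of a 16-mer random double-stranded DNA library in Tris/NaCl/DTT/glycerol buffer at room temperature for 30 min. They were then washed, crosslinked with 0.1% formaldehyde, proximity-ligated (BsaI/T4 ligase, 1 h, 37 °C), PCR-amplified and sequenced on an Illumina NextSeq500. Binding signal is each 6-mer's read frequency for a factor divided by its frequency for the GST control.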
# ELK1 = biological target: T2, ELK1 (Homo sapiens, UniProt P19419 1-428); conditions: protein: recombinant; tags: N-terminal GST; dsDNA, one strand shown
# T2 sequence: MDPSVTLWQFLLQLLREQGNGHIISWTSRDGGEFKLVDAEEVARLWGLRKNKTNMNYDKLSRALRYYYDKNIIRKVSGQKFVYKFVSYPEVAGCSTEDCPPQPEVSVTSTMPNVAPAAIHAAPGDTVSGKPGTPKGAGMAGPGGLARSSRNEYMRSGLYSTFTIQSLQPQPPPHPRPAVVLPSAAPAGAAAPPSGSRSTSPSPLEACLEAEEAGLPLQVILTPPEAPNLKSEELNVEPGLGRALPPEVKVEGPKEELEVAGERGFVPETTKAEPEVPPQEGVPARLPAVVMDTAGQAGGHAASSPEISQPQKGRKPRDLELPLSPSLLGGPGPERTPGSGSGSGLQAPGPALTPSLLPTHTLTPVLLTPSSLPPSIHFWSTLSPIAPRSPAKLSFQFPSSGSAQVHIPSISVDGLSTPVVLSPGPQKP
# In short: as §1
# GABPA = biological target: T3, GABPA (Homo sapiens, UniProt Q06546 1-454); conditions: protein: recombinant; tags: N-terminal GST; dsDNA, one strand shown
# T3 sequence: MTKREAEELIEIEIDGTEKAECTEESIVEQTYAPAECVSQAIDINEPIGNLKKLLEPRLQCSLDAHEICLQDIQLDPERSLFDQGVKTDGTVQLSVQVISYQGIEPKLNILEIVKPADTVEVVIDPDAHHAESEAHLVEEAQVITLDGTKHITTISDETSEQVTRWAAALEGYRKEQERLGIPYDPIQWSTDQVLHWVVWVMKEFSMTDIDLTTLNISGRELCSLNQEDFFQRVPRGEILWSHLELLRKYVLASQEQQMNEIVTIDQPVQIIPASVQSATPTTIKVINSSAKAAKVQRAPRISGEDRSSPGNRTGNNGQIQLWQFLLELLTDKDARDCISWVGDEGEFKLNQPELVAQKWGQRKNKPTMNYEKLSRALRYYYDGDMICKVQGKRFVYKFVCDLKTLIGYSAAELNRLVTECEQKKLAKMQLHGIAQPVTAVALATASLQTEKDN
# In short: as §1
# ERG = biological target: T4, ERG (Homo sapiens, UniProt P11308 1-479); conditions: protein: recombinant; tags: N-terminal GST; dsDNA, one strand shown
# T4 sequence: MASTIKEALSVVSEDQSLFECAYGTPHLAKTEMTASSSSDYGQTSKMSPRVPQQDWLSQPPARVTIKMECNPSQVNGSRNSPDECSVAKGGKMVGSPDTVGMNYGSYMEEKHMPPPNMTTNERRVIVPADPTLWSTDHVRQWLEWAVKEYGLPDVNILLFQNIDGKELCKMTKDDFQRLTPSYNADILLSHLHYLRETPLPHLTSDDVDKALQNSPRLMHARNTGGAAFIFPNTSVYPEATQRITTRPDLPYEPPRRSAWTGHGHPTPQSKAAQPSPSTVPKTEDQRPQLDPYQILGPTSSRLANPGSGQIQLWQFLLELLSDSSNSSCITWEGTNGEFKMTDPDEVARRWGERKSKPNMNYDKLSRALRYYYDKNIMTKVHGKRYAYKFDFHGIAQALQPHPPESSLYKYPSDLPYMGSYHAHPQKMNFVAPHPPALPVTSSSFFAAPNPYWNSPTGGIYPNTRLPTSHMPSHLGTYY
# In short: as §1
# ELF1 = ELF1 (Homo sapiens, UniProt P32519 1-619); conditions: protein: recombinant; tags: N-terminal GST; dsDNA, one strand shown
# In short: as §1
# EHF = biological target: T5, EHF (Homo sapiens, UniProt Q9NZC4 1-300); conditions: protein: recombinant; tags: N-terminal GST; dsDNA, one strand shown
# T5 sequence: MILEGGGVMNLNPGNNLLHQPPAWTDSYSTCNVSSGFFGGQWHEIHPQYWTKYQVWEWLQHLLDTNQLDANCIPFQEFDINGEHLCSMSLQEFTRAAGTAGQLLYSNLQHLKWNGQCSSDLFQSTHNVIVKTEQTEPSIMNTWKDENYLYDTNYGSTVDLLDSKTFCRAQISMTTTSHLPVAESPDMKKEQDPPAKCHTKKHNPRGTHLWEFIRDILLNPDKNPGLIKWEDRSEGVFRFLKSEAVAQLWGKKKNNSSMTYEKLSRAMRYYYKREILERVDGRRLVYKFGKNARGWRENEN
# In short: as §1
# SPI1 = SPI1 (Homo sapiens, UniProt P17947 1-270); conditions: protein: recombinant; tags: N-terminal GST; dsDNA, one strand shown
# In short: as §1
# SPIB = SPIB (Homo sapiens, UniProt Q01892 1-262); conditions: protein: recombinant; tags: N-terminal GST; dsDNA, one strand shown
# In short: as §1
# ELK3 = biological target: T6, ELK3 (Homo sapiens, UniProt P41970 1-407); conditions: protein: recombinant; tags: N-terminal GST; dsDNA, one strand shown
# T6 sequence: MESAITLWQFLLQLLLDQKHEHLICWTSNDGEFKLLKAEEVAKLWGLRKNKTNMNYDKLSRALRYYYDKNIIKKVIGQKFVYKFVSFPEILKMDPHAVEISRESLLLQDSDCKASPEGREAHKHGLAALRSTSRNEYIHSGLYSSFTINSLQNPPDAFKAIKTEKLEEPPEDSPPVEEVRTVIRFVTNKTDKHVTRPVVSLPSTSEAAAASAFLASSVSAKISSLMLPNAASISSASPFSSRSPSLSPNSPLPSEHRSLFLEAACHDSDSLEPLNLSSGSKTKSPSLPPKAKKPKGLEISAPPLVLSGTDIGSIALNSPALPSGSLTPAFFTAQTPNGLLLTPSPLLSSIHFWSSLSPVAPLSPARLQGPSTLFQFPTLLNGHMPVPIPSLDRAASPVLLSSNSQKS
# In short: as §1
# FEV = biological target: T7, FEV (Homo sapiens, UniProt Q99581 1-238); conditions: protein: recombinant; tags: N-terminal GST; dsDNA, one strand shown
# T7 sequence: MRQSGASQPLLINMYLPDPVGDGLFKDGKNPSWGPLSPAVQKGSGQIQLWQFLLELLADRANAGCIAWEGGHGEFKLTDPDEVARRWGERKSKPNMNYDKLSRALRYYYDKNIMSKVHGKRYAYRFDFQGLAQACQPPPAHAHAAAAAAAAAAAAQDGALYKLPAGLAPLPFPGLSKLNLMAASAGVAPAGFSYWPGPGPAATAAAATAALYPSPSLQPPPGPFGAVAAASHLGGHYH
# In short: as §1
# ETV5 = ETV5 (Homo sapiens, UniProt P41161 1-510); conditions: protein: recombinant; tags: N-terminal GST; dsDNA, one strand shown
# In short: as §1
# HSF1 = HSF1 (Homo sapiens, UniProt Q00613 1-529); conditions: protein: recombinant; tags: N-terminal GST; chain copies: 3; dsDNA, one strand shown
# In short: as §1
# SPIC = biological target: T8, SPIC (Homo sapiens, UniProt Q8N5J4 1-248); conditions: protein: recombinant; tags: N-terminal GST; dsDNA, one strand shown
# T8 sequence: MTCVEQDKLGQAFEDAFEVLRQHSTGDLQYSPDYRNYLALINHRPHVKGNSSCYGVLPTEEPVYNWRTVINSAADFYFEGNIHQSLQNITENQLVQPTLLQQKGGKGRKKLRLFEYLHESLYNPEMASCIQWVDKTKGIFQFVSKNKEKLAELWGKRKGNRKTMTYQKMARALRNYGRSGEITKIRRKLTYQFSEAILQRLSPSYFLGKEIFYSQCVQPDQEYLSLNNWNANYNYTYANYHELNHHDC
# In short: as §1
# ELF4 = ELF4 (Homo sapiens, UniProt Q99607 1-663); conditions: protein: recombinant; tags: N-terminal GST; dsDNA, one strand shown
# In short: as §1
# ELK4 = biological target: T9, ELK4 (Homo sapiens, UniProt P28324-2 1-405); conditions: protein: recombinant; tags: N-terminal GST; dsDNA, one strand shown
# T9 sequence: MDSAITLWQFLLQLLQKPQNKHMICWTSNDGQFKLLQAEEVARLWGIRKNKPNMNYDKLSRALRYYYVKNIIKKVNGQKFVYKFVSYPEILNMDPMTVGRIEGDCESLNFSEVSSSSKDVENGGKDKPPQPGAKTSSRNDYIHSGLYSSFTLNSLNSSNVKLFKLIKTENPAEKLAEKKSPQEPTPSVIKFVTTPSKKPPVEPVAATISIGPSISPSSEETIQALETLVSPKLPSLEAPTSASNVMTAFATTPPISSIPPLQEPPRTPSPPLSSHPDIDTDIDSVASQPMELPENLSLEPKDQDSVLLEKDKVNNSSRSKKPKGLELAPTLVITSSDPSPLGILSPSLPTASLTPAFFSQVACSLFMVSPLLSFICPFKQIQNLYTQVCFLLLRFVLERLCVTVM
# In short: as §1
# ETV2 = biological target: T10, ETV2 (Homo sapiens, UniProt O00321 1-342); conditions: protein: recombinant; tags: N-terminal GST; dsDNA, one strand shown
# T10 sequence: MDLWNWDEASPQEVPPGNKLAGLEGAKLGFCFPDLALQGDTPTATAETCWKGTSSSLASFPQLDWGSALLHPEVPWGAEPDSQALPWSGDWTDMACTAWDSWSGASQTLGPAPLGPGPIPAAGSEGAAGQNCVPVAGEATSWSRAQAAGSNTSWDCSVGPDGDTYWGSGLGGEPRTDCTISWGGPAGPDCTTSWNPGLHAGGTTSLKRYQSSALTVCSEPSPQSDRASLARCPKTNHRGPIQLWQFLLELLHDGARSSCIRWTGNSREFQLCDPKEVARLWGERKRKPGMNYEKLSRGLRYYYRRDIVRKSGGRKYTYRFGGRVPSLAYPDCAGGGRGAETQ
# In short: as §1
# ELF3 = biological target: T11, ELF3 (Homo sapiens, UniProt P78545 1-371); conditions: protein: recombinant; tags: N-terminal GST; dsDNA, one strand shown
# T11 sequence: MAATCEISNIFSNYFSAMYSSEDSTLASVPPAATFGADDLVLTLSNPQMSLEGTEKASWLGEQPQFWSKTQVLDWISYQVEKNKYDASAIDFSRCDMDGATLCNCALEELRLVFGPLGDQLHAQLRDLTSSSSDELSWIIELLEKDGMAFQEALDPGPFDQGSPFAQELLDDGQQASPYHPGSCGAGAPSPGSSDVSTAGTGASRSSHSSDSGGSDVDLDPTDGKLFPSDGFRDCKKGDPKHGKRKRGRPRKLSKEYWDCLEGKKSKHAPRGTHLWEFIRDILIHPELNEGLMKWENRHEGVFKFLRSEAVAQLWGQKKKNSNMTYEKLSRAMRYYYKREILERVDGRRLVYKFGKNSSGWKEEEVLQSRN
# In short: as §1
# CRX = CRX (Homo sapiens, UniProt O43186 1-299); conditions: protein: recombinant; tags: N-terminal GST; dsDNA, one strand shown
# In short: as §1
# ETV1 = ETV1 (Homo sapiens, UniProt P50549 1-477); conditions: protein: recombinant; tags: N-terminal GST; dsDNA, one strand shown
# In short: as §1
# Chain of ELF4 (Q99607 whole entry): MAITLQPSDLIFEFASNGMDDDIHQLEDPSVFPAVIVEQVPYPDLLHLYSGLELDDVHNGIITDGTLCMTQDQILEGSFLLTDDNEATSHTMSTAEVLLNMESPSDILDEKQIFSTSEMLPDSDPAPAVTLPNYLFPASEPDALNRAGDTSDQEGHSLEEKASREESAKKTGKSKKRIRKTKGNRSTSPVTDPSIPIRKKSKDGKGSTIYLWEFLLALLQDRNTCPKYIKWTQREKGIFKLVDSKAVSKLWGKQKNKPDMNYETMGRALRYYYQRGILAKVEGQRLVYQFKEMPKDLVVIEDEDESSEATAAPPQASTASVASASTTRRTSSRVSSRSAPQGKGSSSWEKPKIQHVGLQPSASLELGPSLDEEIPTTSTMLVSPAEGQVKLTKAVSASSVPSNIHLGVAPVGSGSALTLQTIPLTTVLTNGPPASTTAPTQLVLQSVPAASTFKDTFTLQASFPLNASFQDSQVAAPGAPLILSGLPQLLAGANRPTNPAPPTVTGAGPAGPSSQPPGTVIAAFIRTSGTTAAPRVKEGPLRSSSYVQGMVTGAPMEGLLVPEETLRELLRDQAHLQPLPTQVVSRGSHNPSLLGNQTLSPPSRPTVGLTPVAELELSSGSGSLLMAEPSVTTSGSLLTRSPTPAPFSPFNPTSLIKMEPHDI
# Chain of HSF1 (Q00613 whole entry): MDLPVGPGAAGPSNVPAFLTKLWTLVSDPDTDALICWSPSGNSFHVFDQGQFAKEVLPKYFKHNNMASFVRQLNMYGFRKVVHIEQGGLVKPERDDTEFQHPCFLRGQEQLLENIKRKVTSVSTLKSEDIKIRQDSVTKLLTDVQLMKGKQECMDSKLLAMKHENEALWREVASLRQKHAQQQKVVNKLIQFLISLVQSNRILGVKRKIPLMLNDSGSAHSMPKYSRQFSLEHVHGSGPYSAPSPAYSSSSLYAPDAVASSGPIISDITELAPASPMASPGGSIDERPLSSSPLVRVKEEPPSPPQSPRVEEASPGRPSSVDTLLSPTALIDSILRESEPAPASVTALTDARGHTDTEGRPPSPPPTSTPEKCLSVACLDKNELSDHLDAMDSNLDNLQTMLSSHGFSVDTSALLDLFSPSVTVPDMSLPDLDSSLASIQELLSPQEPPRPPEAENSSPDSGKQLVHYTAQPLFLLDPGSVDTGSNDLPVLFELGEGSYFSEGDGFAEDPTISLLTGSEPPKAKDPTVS
# Chain of SPIB (Q01892 whole entry): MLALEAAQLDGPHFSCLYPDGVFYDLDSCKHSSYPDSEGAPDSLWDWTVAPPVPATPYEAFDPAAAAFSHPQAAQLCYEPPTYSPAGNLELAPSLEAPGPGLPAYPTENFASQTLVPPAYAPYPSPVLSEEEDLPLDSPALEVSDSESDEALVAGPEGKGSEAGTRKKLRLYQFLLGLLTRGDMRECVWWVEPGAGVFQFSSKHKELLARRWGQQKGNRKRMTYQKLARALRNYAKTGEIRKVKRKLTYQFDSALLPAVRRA
# Chain of ETV1 (P50549 whole entry): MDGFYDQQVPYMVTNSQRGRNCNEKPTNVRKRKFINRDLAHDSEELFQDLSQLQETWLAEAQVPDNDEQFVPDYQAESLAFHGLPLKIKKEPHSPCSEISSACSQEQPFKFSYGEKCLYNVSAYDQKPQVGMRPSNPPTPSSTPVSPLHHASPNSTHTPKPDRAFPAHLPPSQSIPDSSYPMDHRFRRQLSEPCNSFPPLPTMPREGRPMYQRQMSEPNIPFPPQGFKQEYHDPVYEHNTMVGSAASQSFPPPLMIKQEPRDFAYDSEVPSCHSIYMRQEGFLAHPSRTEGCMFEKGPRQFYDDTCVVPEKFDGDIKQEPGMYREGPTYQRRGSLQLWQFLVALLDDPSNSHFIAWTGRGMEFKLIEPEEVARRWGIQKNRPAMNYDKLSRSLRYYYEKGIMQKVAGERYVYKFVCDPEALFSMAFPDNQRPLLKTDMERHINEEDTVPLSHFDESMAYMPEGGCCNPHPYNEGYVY
# Chain of ETV5 (P41161 whole entry): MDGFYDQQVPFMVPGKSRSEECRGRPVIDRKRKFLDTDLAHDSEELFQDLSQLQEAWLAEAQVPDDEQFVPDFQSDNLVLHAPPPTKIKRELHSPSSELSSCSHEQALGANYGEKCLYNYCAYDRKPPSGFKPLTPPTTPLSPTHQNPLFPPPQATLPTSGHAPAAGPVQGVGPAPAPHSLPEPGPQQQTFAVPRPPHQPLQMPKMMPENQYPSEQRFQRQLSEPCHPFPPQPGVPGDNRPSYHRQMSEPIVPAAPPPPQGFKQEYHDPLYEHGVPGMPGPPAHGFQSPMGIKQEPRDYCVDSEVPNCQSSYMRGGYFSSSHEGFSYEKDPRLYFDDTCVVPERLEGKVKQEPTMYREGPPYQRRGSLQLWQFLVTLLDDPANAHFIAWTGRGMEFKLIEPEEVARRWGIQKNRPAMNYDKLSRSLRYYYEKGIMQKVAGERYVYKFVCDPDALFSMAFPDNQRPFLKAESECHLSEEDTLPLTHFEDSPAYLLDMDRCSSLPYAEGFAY
# Chain of ELF1 (P32519 whole entry): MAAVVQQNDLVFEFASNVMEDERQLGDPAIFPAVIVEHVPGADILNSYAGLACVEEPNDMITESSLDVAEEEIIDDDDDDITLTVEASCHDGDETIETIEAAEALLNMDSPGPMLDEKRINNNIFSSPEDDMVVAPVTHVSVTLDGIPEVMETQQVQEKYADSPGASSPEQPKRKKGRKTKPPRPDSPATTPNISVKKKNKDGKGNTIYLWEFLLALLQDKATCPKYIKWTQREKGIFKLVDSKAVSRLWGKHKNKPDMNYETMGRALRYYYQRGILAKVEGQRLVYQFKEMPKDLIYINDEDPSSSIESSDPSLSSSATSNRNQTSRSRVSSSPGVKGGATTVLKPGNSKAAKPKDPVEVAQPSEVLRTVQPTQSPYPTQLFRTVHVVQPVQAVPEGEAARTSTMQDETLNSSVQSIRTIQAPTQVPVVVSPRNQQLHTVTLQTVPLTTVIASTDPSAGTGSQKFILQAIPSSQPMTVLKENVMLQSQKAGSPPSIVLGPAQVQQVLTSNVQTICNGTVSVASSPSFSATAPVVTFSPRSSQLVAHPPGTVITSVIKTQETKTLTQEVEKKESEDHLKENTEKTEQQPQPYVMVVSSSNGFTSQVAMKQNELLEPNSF
# Chain of CRX (O43186 whole entry): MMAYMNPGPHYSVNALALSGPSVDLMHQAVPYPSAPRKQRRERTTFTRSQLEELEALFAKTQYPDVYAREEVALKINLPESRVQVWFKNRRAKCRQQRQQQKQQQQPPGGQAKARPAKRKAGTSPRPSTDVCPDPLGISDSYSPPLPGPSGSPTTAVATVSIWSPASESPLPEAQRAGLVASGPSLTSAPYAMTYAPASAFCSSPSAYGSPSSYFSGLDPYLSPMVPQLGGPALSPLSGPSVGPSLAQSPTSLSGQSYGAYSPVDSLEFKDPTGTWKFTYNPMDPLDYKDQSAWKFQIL
sequence,measurement,setting,value
TCGCCT,binding signal,FLI1,"1.32 fold enrichment (6-mer frequency, TF over GST control)"
same,binding signal,ELK1,"1.36 fold enrichment (6-mer frequency, TF over GST control)"
same,binding signal,GABPA,"1.2 fold enrichment (6-mer frequency, TF over GST control)"
same,binding signal,ERG,"1.31 fold enrichment (6-mer frequency, TF over GST control)"
same,binding signal,ELF1,"1.21 fold enrichment (6-mer frequency, TF over GST control)"
same,binding signal,EHF,"1.34 fold enrichment (6-mer frequency, TF over GST control)"
same,binding signal,SPI1,"1.16 fold enrichment (6-mer frequency, TF over GST control)"
same,binding signal,SPIB,"1.23 fold enrichment (6-mer frequency, TF over GST control)"
same,binding signal,ELK3,"1.15 fold enrichment (6-mer frequency, TF over GST control)"
same,binding signal,FEV,"1.28 fold enrichment (6-mer frequency, TF over GST control)"
same,binding signal,ETV5,"1.3 fold enrichment (6-mer frequency, TF over GST control)"
same,binding signal,HSF1,"1.3 fold enrichment (6-mer frequency, TF over GST control)"
same,binding signal,SPIC,"1.22 fold enrichment (6-mer frequency, TF over GST control)"
same,binding signal,ELF4,"1.27 fold enrichment (6-mer frequency, TF over GST control)"
same,binding signal,ELK4,"1.5 fold enrichment (6-mer frequency, TF over GST control)"
same,binding signal,ETV2,"1.3 fold enrichment (6-mer frequency, TF over GST control)"
same,binding signal,ELF3,"1.31 fold enrichment (6-mer frequency, TF over GST control)"
same,binding signal,CRX,"1.32 fold enrichment (6-mer frequency, TF over GST control)"
same,binding signal,ETV1,"1.41 fold enrichment (6-mer frequency, TF over GST control)"

# From PMC7862700, “An all-to-all approach to the identification of sequence-specific readers for epigenetic DNA modifications on cytosine”
